Here are results for one molecule from the supplement of paper PMC8728848.

About 410 targets per protein were measured; listed, in parts, are those with the strongest signals and a random draw of the rest.

Holding throughout (test): glycan array binding signal (z-score within array); higher = stronger binding
Holding throughout (details): glycan notation: IUPAC condensed, linker removed

The target in experiment [1] is GlcNAc(b1-3)Gal(b1-4)Glc. The procedure, abridged: (§1)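 Glycan array binding is given as a within-array Z-score, which can be read as non-binding when negative. The arrays, 3228 of them, came from the Consortium for Functional Glycomics database and were retained only where the protein sequence was available. Z-scores were averaged across arrays of the same protein sequence at different concentrations or buffers and across linkers.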

The target in experiment [2] is GlcNAc(b1-3)Gal(b1-4)GlcNAc(b1-2)Man(a1-3)[GlcNAc(b1-3)Gal(b1-4)GlcNAc(b1-2)Man(a1-6)]Man(b1-4)GlcNAc(b1-4)[Fuc(a1-6)]GlcNAc. The gist of the method: as §1
In experiment [3] the target is GlcNAc(b1-3)Gal(b1-4)GlcNAc(b1-3)Gal(b1-4)GlcNAc. The procedure, abridged: as §1
Experiment [4] has as its target GlcNAc(b1-3)Gal(b1-4)GlcNAc(b1-3)Gal(b1-4)GlcNAc(b1-2)Man(a1-3)[GlcNAc(b1-3)Gal(b1-4)GlcNAc(b1-3)Gal(b1-4)GlcNAc(b1-2)Man(a1-6)]Man(b1-4)GlcNAc(b1-4)GlcNAc. The gist of the method: as §1
Experiment [5] has as its target GlcNAc(b1-3)Gal(b1-4)GlcNAc(b1-3)Gal(b1-4)GlcNAc(b1-2)Man(a1-3)[GlcNAc(b1-3)Gal(b1-4)GlcNAc(b1-3)Gal(b1-4)GlcNAc(b1-2)Man(a1-6)]Man(b1-4)GlcNAc(b1-4)[Fuc(a1-6)]GlcNAc. The gist of the method:
as §1

In experiment [6] the target is GlcNAc(b1-3)Gal(b1-4)GlcNAc(b1-3)Gal(b1-4)GlcNAc(b1-2)[GlcNAc(b1-3)Gal(b1-4)GlcNAc(b1-3)Gal(b1-4)GlcNAc(b1-6)]Man(a1-6)[GlcNAc(b1-3)Gal(b1-4)GlcNAc(b1-3)Gal(b1-4)GlcNAc(b1-2)Man(a1-3)]Man(b1-4)GlcNAc(b1-4)[Fuc(a1-6)]GlcNAc. The procedure, abridged:
as §1

Experiment [7] addresses GlcNAc(b1-3)Gal(b1-4)GlcNAc(b1-3)Gal(b1-4)GlcNAc(b1-3)Gal(b1-4)GlcNAc(b1-2)Man(a1-3)[GlcNAc(b1-3)Gal(b1-4)GlcNAc(b1-3)Gal(b1-4)GlcNAc(b1-3)Gal(b1-4)GlcNAc(b1-2)Man(a1-6)]Man(b1-4)GlcNAc(b1-4)GlcNAc. The procedure, abridged: as §1
For experiment [8], the target named is GlcNAc(b1-3)Gal(b1-4)GlcNAc(b1-3)Gal(b1-4)GlcNAc(b1-3)Gal(b1-4)GlcNAc(b1-2)Man(a1-3)[GlcNAc(b1-3)Gal(b1-4)GlcNAc(b1-3)Gal(b1-4)GlcNAc(b1-3)Gal(b1-4)GlcNAc(b1-2)Man(a1-6)]Man(b1-4)GlcNAc(b1-4)[Fuc(a1-6)]GlcNAc. The procedure, abridged:
as §1

The target of experiment [9] is GlcNAc(b1-3)Gal(b1-4)GlcNAc(b1-3)Gal(b1-4)GlcNAc(b1-3)Gal(b1-4)GlcNAc(b1-2)[GlcNAc(b1-3)Gal(b1-4)GlcNAc(b1-3)Gal(b1-4)GlcNAc(b1-3)Gal(b1-4)GlcNAc(b1-6)]Man(a1-6)[GlcNAc(b1-3)Gal(b1-4)GlcNAc(b1-3)Gal(b1-4)GlcNAc(b1-3)Gal(b1-4)GlcNAc(b1-2)Man(a1-3)]Man(b1-4)GlcNAc(b1-4)[Fuc(a1-6)]GlcNAc. The procedure, abridged: as §1
In experiment [10] the target is GlcNAc(b1-3)Gal(b1-4)GlcNAc(b1-3)Gal(b1-4)GlcNAc(b1-3)Gal(b1-4)GlcNAc(b1-3)Gal(b1-4)GlcNAc(b1-2)Man(a1-3)[GlcNAc(b1-3)Gal(b1-4)GlcNAc(b1-3)Gal(b1-4)GlcNAc(b1-3)Gal(b1-4)GlcNAc(b1-3)Gal(b1-4)GlcNAc(b1-2)Man(a1-6)]Man(b1-4)GlcNAc(b1-4)GlcNAc. The procedure, abridged:
as §1

Experiment [11] has as its target GlcNAc(b1-3)Gal(b1-4)GlcNAc(b1-3)Gal(b1-4)GlcNAc(b1-3)Gal(b1-4)GlcNAc(b1-3)Gal(b1-4)GlcNAc(b1-2)Man(a1-3)[GlcNAc(b1-3)Gal(b1-4)GlcNAc(b1-3)Gal(b1-4)GlcNAc(b1-3)Gal(b1-4)GlcNAc(b1-3)Gal(b1-4)GlcNAc(b1-2)Man(a1-6)]Man(b1-4)GlcNAc(b1-4)[Fuc(a1-6)]GlcNAc. The procedure, abridged: as §1
The target of experiment [12] is GlcNAc(b1-3)Gal(b1-4)GlcNAc(b1-3)Gal(b1-4)GlcNAc(b1-3)Gal(b1-4)GlcNAc(b1-3)Gal(b1-4)GlcNAc(b1-2)[GlcNAc(b1-3)Gal(b1-4)GlcNAc(b1-3)Gal(b1-4)GlcNAc(b1-3)Gal(b1-4)GlcNAc(b1-3)Gal(b1-4)GlcNAc(b1-6)]Man(a1-6)[GlcNAc(b1-3)Gal(b1-4)GlcNAc(b1-3)Gal(b1-4)GlcNAc(b1-3)Gal(b1-4)GlcNAc(b1-3)Gal(b1-4)GlcNAc(b1-2)Man(a1-3)]Man(b1-4)GlcNAc(b1-4)[Fuc(a1-6)]GlcNAc. The gist of the method: as §1

The target in experiment [13] is GlcNAc(b1-3)Gal(b1-4)GlcNAc(b1-6)[GlcNAc(b1-3)Gal(b1-3)]GalNAc. The gist of the method:
as §1

For experiment [14], the target named is GlcNAc(b1-3)[GlcNAc(b1-6)]GalNAc. The procedure, abridged: as §1
Experiment [15] has as its target GlcNAc(b1-4)GlcNAc(b1-4)GlcNAc(b1-4)GlcNAc(b1-4)GlcNAc(b1-4)GlcNAc. The procedure, abridged: as §1
Experiment [16] addresses GlcNAc(b1-6)Gal(b1-4)GlcNAc. The gist of the method:
as §1

In experiment [17] the target is Kdn(a2-3)Gal(b1-4)[Fuc(a1-3)]GlcNAc. The gist of the method:
as §1

Experiment [18] has as its target Neu5Ac(a2-3)Gal. The procedure, abridged: as §1
Experiment [19] concerns the target Neu5Ac(a2-3)Gal(b1-4)GlcNAc(b1-2)Man. The gist of the method: as §1
Experiment [20] concerns the target Neu5Ac(a2-3)Gal(b1-4)GlcNAc(b1-2)[Neu5Ac(a2-3)Gal(b1-4)GlcNAc(b1-4)]Man(a1-3)[GlcNAc(b1-4)][Neu5Ac(a2-3)Gal(b1-4)GlcNAc(b1-2)[Neu5Ac(a2-3)Gal(b1-4)GlcNAc(b1-6)]Man(a1-6)]Man(b1-4)GlcNAc(b1-4)GlcNAc. The gist of the method: as §1
The target of experiment [21] is Neu5Ac(a2-3)Gal(b1-4)[Fuc(a1-3)]GlcNAc(b1-3)Gal(b1-4)[Fuc(a1-3)]GlcNAc(b1-3)Gal(b1-4)[Fuc(a1-3)]GlcNAc. The procedure, abridged:
as §1

In experiment [22] the target is Neu5Ac(a2-3)GalNAc(b1-4)GlcNAc. The procedure, abridged: as §1
The target of experiment [23] is Neu5Ac(a2-6)Gal(b1-4)GlcNAc(b1-2)Man(a1-3)[Gal(b1-4)GlcNAc(b1-2)Man(a1-6)]Man(b1-4)GlcNAc(b1-4)GlcNAc. The gist of the method: as §1
In experiment [24] the target is Neu5Ac(a2-6)Gal(b1-4)GlcNAc(b1-2)Man(a1-3)[Man(a1-6)]Man(b1-4)GlcNAc(b1-4)GlcNAc. The gist of the method: as §1

B1: PVL (Psathyrella velutina), Q309D1_9AGAR (protein)
chain: MSVVVISQALPVPTRIPGVADLVGFGNGGVYIIRNSLLIQVVKVINNFGYDAGGWRVEKHVRLLADTTGDNQPDVVGFGENGVWISTNNGNNTFVDPPKMVLANFAYAAGGWRVEKHIRFMADLRKTGRADIVGFGDGGIYISRNNGGGQFAPAQLALNNFGYAQGWRLDRHLRFLADVTGDGLLDVVGFGENQVYIARNSGNGTFQPAQAVVNNFCIGAGGWTISAHPRVVADLTGDRKADILGFGVAGVYTSLNNGNGTFGAVNLVLKDFGVNSGWRVEKHVRCVSSLTNKKVGDIIGFGDAGVYVALNNGNGTFGPVKRVIDNFGYNQGWRVDKHPRFVVDLTGDGCADIVGFGENSVWACMNKGDGTFGPIMKLIDDMTVSKGWTLQKTVRYAANLYL
Regarding B1, the “glycan array binding signal (z-score)” value in [1] is 4.07; in experiment [2], 3.27; in experiment [3], 4.46; in experiment [4] it was 3.34; in [5] it was 4.03; in experiment [6], 4.69. The “glycan array binding signal (z-score)” value in experiment [7] stood at 4.58; in experiment [8] it was 4.34; in [9] it was 5.13; in experiment [10] it was 4.45; in experiment [11], 4.27; in experiment [12], 5.12. Moreover, the “glycan array binding signal (z-score)” value in experiment [13] is 2.71; in experiment [14], 1.1; in experiment [15] it was 0.53; in [16], 0.714; in experiment [17], -0.363; in [18] it was -0.341. Besides, the “glycan array binding signal (z-score)” value was -0.35 in [19]; -0.201 in [20]; -0.297 in experiment [21]; -0.351 in experiment [22]; -0.362 in [23]; -0.349 in experiment [24].
